Source: ChEMBL document CHEMBL1157539, “Thousands of chemical starting points for antimalarial lead identification” (Nature, 2010)

Test system: Plasmodium falciparum
Experiment: GSK_TCMDC: Inhibition of Plasmodium falciparum 3D7 in whole red blood cells, using parasite LDH activity as an index of growth. Test compounds present at 2uM
Format: functional

Structure (SMILES) | Inhibition [%]
COc1ccc2ccccc2c1C=NN=c1cc(C)[nH]c2cc(C(F)(F)F)ccc12 | 92
COc1ccc(C(=O)N[C@@H](CC(C)C)C(=O)NC2CC[C@@H](C)N(C(=O)Nc3ccc(Cl)cc3)CC2=O)cc1OCCN1CCOCC1 (stereo partly specified) | 96
C=CCN1C(=O)CN(S(=O)(=O)c2ccc(-n3nc(C)cc3C)cc2)C1=S | 93
Cc1ccc(C2CC(=O)CC(c3ccccn3)C2[N+](=O)[O-])cc1 (stereo unspecified) | 97
Fc1ccc2[nH]c(-c3ccc(-c4ccc(CN5CCN(CCN6CCOCC6)CC5)cc4)cc3)nc2c1.O=C(O)C(F)(F)F | 100
O=C(O)C(F)(F)F.Oc1ccc(CCNc2nc(NCc3ccccc3-c3cccc(Cl)c3)nc(N3CCNCC3)n2)cc1 | 84
O=C(Nc1ccc(Cl)c(C(F)(F)F)c1)c1ccc(C(=O)Nc2ccc(Cl)c(C(F)(F)F)c2)cc1 | 88
COc1ccc(-c2ccc(CNCc3ccccc3)cc2)cc1S(=O)(=O)NCCN1CCCC1.O=C(O)C(F)(F)F | 100
CCc1ccccc1N1CCN(CCCC(=O)c2ccc(NC(=O)c3ccc(Cl)cc3)cc2)CC1 | 90
O=C(O)C(F)(F)F.OCCN1CCN(Cc2ccc(-c3cccc(-c4nc5ccccc5[nH]4)c3)cc2)CC1 | 96
CCN(CCCN1CCCCC1)c1nc(C)cc(Nc2ccc(Cl)cc2)n1 | 98
CS(=O)(=O)NCCCNCc1ccc(-c2ccc(-c3nc4cc(C(F)(F)F)ccc4[nH]3)cc2)cc1.O=C(O)C(F)(F)F | 100
CC(=O)c1ccc(S(=O)(=O)N2CCC(C(=O)Nc3ccccc3N3CCCC3)CC2)cc1 | 95
Cc1cc(Cl)c(S(=O)(=O)NC(C)(C)C)cc1OCC(=O)NC1CCCCC1 | 93
O=c1cc(NCCCNC(CNCCc2ccccc2)c2cc(Br)cc(Br)c2)[nH]c2ccccc12 (stereo unspecified) | 93
CC(=O)Nc1cccc(C(=O)Nc2cccc(-c3cccc(-c4nc5ccccc5[nH]4)c3)c2)c1 | 100
Cc1cc(Nc2ccc(Cl)cc2)n2nc(C(F)(F)F)nc2n1 | 97
COc1cccc(C=NNc2cc(C)nc3c(OC)cccc23)c1 | 99

Structure (SMILES) | Inhibition [%]
Cc1cc(NC(=O)CCN2CCN(c3cccc(Cl)c3Cl)CC2)ccc1N1CCN(C(C)C)CC1.Cl | 99
COc1ccc(NC(=O)/C=C/c2ccccc2Cl)cc1OCCN1CCC(N(C)C)CC1 | 89
CCOC(=O)c1c[nH]c2c(ccc3ccccc32)c1=O | 96
O=C1c2ccccc2C(=O)N1CCOc1c(Br)cc(Br)cc1CNCCCNc1cc(=O)c2ccccc2[nH]1 | 92
CC(C)(CN)c1nc(-c2ccc(Br)c(O)c2)c(-c2ccncc2)[nH]1.Cl | 96
c1ccc(Oc2ccc(Nc3ccnc4cc(-c5ccc(CNCCN6CCOCC6)o5)ccc34)cc2)nc1 | 100
CC(C)COc1ccc(Cl)cc1Cc1ccc(-c2nc3ccc(F)c(F)c3[nH]2)o1 | 94
Cc1ccc(NS(=O)(=O)c2ccc(-c3ccccc3)cc2)c(Cn2cnc(N3CCCNCC3)cc2=O)c1.O=C(O)C(F)(F)F | 87
O=C(O)C(F)(F)F.O=S(=O)(NCCN1CCCC1)c1ccc(-c2cccc(CNCCc3cccs3)c2)cc1 | 95
CN1CCCC(CN2CCN(Cc3cccc(-c4ccc(-c5nc6ccccc6[nH]5)s4)c3)CC2)C1.O=C(O)C(F)(F)F (stereo unspecified) | 99
COc1ccc2[nH]c3ccccc3c(=O)c2c1 | 87
NC(=O)C1CCN(Cc2ccc(-c3ccc(-c4nc5cc(F)ccc5[nH]4)cc3)cc2)CC1.O=C(O)C(F)(F)F | 100
O=C(Nc1ccc(-c2ccc(-c3nc4cc(C(F)(F)F)ccc4[nH]3)cc2)cc1)Nc1ccc(F)c(F)c1F | 99
CCN(CC)/C(=N\CCCCCC/N=C(\NC(=N)c1ccc(Cl)cc1)N(CC)CC)NC(=N)c1ccc(Cl)cc1 | 97
CCc1ccc(S(=O)(=O)Nc2ccc(CCN3CCC(N4CCCCC4)CC3)cc2)cc1 | 100
COCCOc1cccc(CN2CCC(c3cc4nc(C)cc(C(F)(F)F)n4n3)C2)c1.O=C(O)CC(O)(CC(=O)O)C(=O)O (stereo unspecified) | 85
CCCc1cc(Cc2cnc(N)nc2N)cc(CCC)c1OC.Cl | 92
Cc1cc2nc(N/C(N)=N/C(=O)NC3CCCCC3)nc(C)c2cc1C | 94
